Screens as filed in PubChem.
3T3 cytotox: kills NIH 3T3 cells; AID 1345082; 4.3% of 94,000 active; NIH 3T3 viability, CellTiter-Glo ATP luminescence, 48-72 h; Potency, µM (titrated, usually from 96.7 µM), inactives show top-dose activity change, negative = cytotoxicity, actives largely listed as inhibitors; also: nearly all actives have a fitted effect of over 55% in size
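Luminescent ATP readout (CellTiter-Glo, 10 min RT) after 48 or 72 hr compound exposure of NIH 3T3 cells seeded at 400 cells/well in 1536-well format; quantitative HTS.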
SNCA expr inhib: inhibitors of alpha-synuclein (SNCA) gene expression. AID 1671194. Potency, µM (highest dose often 57.2 µM), without a hit: top-dose activity change, negative = inhibition, usual class: inhibitors. 0.17% of 140,000 active. HEK-293 SNCA-luciferase knock-in, luminescence, 24 h;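 also: plate controls were DMSO cells for no effect and cell-free wells for full effect; nearly all actives have a fitted effect of over 45% in size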
HEK cytotox: kills HEK 293 cells; HEK 293 viability, ATP luminescence (CellTiter-Glo), 48-72 h; Potency, µM (top dose mostly 115 µM), for the others: top-dose activity change, negative = cytotoxicity, actives largely listed as inhibitors; 6.6% of 94,000 active; also: nearly all actives have a fitted effect of over 60% in size
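Read-out: CellTiter-Glo ATP luminescence. Cells: HEK 293, 250 cells/well. Exposure: 48 or 72 hr, 37 degree Celsius.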
SNCA viab count: reduces viability of HEK-293 SNCA reporter cells; 0.12% of 150,000 active; Potency, µM (series often up to 57.1 µM), without a hit: at the highest dose activity change, negative = cytotoxicity, hits mostly cytotoxic; HEK-293-SNCA-luc viability, GF-AFC fluorescence, 24 h; AID 1671193;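 also: 0% = DMSO-treated cells and -100% = medium-only wells without cells; nearly all actives have a fitted effect of over 30% in size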
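Cytotoxicity counterscreen: after 24 h compound treatment of genome-edited SNCA-luciferase HEK-293 cells, live-cell protease substrate GF-AFC read by fluorescence after 30 min; activity scaled between DMSO (0%) and medium-only (-100%), curves Hill-fitted.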
hNpr1 antagonist: blocks ANP-stimulated signaling of human Npr1 receptor; AID 1347048; Potency, µM (highest dose often 46.3 µM), without a hit: top-dose activity change, negative = inhibition, usual class: inhibitors; HEK293 hNpr1 GloSensor cGMP, ANP-stimulated luminescence; 1.6% of 76,000 active; calls by dose curve; also: nearly all actives have a fitted effect of over 60% in size
Target sequence (P16066 whole entry, looked up): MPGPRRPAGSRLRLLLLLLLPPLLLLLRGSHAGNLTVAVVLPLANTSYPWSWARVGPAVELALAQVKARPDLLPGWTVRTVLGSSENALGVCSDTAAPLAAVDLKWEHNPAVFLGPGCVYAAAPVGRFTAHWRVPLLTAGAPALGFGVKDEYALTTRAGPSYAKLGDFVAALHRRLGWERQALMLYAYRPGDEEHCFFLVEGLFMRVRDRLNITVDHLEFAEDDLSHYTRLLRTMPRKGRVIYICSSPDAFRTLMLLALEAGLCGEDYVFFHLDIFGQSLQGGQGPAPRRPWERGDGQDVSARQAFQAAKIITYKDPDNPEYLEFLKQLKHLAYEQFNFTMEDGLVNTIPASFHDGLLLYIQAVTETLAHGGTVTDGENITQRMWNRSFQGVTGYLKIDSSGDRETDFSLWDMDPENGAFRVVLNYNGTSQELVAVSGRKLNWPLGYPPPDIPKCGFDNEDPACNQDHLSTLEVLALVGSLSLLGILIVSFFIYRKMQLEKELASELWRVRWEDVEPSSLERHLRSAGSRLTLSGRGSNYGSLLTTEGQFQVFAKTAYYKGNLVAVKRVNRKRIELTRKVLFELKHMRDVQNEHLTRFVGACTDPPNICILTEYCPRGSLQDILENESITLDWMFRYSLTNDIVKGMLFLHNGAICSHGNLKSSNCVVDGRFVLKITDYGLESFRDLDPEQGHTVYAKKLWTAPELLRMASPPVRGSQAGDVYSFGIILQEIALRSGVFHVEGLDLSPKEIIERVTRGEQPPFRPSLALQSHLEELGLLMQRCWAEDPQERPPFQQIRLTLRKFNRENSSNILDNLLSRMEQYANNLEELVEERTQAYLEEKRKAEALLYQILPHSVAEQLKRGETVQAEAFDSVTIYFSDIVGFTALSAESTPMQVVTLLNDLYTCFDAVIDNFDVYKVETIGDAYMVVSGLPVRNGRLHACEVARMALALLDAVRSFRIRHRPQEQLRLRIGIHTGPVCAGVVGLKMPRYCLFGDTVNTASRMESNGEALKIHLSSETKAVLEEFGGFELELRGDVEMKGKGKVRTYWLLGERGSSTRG
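Compound pre-incubated 30 min at room temperature on GloSensor-loaded HEK293 cells stably carrying hNpr1 and the pGS-40F cGMP biosensor. Stimulation uses hNppA at 0.1 nM final; luminescence is taken at baseline and 20 min post-agonist.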
Luciferase inh: Photinus pyralis luciferase inhibition. 2.5% of 76,000 active. purified P. pyralis luciferase, luminescence, biochemical. Potency, µM (titrated, usually from 115 µM), hits mostly inhibitors. P08659. AID 1347043; also: nearly all actives have a fitted effect of over 65% in size
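Luminescence read by CCD imager after adding enzyme (10nM final) to wells holding compound, titrated in qHTS. Substrates 10uM each D-luciferin and ATP; buffer 50mM Tris acetate pH 7.5, 10mM Mg acetate, Tween-20, BSA.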
Starred values were filed as active, the others as inactive; i = inactive; ? = inconclusive; . = no result given; [ ] = another dose, or the depositor's remark. Compounds with a hit are over-represented: about 7.2% of the library has one in this group of screens. Unless noted, calls follow the shape of the dose curve; as a rule, active = well fitted curve in the direction sought with a large enough effect; inconclusive = small, poorly fitted or top-dose-only effect, or another doubt; inactive = no such curve, though single readings can be large; an effect the other way counts as inactive or inconclusive. Unless noted, % is scaled to controls: 0 for no effect and ±100 for the full control effect; potency is read from the fitted curve at half-maximal effect.

SMILES	3T3 cytotox	SNCA expr inhib	HEK cytotox	SNCA viab count	hNpr1 antagonist	Luciferase inh
Cc1ccc(C)c(OCC(=O)c2ccc3c(c2)N(CCCC(=O)NC2CCCCC2)C(=O)CO3)c1	?	3%	?	18µM*	-14%	i
Cc1ccc(C)c(N2CCN(c3nc4ccccc4c(=O)n3-c3ccccc3)CC2)c1	.	2.5µM*	.	25%	.	.
C[C@@H]1C(=O)O[C@H]2[C@H]1CC[C@@]1(C)Cc3sc(NC(=O)COc4ccccc4)nc3[C@@H](C)[C@H]21	-23%	11%	?	-15%	-30%	i
Cc1ccc(-c2cc3c(nc2-c2ccccc2)nc(C(=O)NCCN(C)C)n3C)cc1	11µM*	8%[87.6 µM]	40µM*	-22%[87.6 µM]	3%[70.6 µM]	i
O=C(NC1CCN(Cc2ccccc2)CC1)C1CN(C2CCCCC2)C(=O)N1 (stereo unspecified)	-17%	-12%	?	2%[12.5 µM]	.	.
Cc1oc(C(O)c2ccccc2)nc1C(=O)Nc1ccc(C(=O)Nc2ccccc2)cc1 (stereo unspecified)	45µM*	?	32µM*	?	?	?
Cc1cc(C(=O)N2CCCN(c3ccnc4ccnn34)CC2)ccc1Cl	?	-19%	45µM*	5%	.	.
Cn1c(=O)c2ccnn2c2ccc(C(=O)NC3CCCC3)cc21	-20%	30%	-27%	11%	-4%	i
CC1=C[C@@H](CNC(=O)c2ccc(F)cc2)[C@H](C(C)C)C[C@H]1Cc1nnc(-c2ccncc2)o1	?	?	35µM*	?	?	i
Cc1ccsc1-c1nc(CN2CCC(CCn3cccn3)CC2)c(C)o1	?	?	?	-3%	-3%	i
CC1=C[C@@H](CNC(=O)C2CCCCC2)[C@H](C(C)C)C[C@H]1Cc1nc2c(C)cccc2[nH]1	25µM*	?	?	?	-19%[70.6 µM]	i
CC(C)c1nc2c(c(-c3ccc(O)cc3)n1)CCN(Cc1cccc3ccccc13)CC2	?	-7%	25µM*	4%	?	i
COc1ccc(OCC(O)CN2CCC(=O)N(C/C=C/c3ccccc3)CCc3ccccc32)cc1 (stereo unspecified)	?	13%[25.6 µM]	28µM*	-1%[23.9 µM]	.	.
COc1ccc(-c2cn3cc(C(=O)NCc4ccc(Cl)cc4)nc3s2)cc1	-10%	11%	-22%	8%	.	.
CN1CCCCCCN(C(=O)CCCc2ccccc2)[C@H]2CCC[C@H]2C1=O	-25%	32%	?	-19%	0%	i
COc1ccc(-c2ccc3c(n2)c(=O)ncn3Cc2ccccc2)cc1OC	?	0%[87.6 µM]	-17%[172 µM]	3%[87.6 µM]	-1%[70.6 µM]	i
COCC(=O)N[C@H]1C[C@H]2C(=O)NC[C@@H](CCC(=O)N3CCc4ccccc43)N2C1	i	22%[87.6 µM]	i	-1%[87.6 µM]	6%[70.6 µM]	i
COc1ccc(N2CCN(C(=O)c3ccc4c(c3)C(O)CCCCCN4C)CC2)cc1 (stereo unspecified)	?	?	?	-9%	?	i
O=C(N1CCC2(CC1)CC(N(Cc1ccccc1)C1CC1)CCO2)C1(c2ccccc2)CC1 (stereo unspecified)	45µM*	-25%	40µM*	?	?	i
Cc1cn2nc(C(=O)Nc3ccc(N(C)C)cc3)cc2c(N(C)Cc2ccccc2)n1	?	99%	?	-28%	-10%	2.5µM*
CCn1ncc(N2CCCC(CC(=O)N3CCN(c4cccc(Cl)c4)CC3)C2)cc1=O (stereo unspecified)	?	?	35µM*	2%	?	i
O=C1CC2(CCN(Cc3ccsc3)CC2)Oc2ccccc21	?	132%[87.6 µM]	?	10%[87.6 µM]	10%[70.6 µM]	45µM*
Cc1c[nH]c2ncnc(N3CCC(CN)(C(=O)Nc4cccc(OC(=O)N(C)C)c4)CC3)c12	.	.	.	-24%	.	.
CNC(=O)c1cccc(-c2cnc3[nH]cc(CC(=O)Nc4ccccc4Cl)c3c2)c1	?	56%[87.6 µM]	89µM*	?	1%[70.6 µM]	?
O=C1COCC2(CN1Cc1ccccc1)CN(C(=O)c1ccc(F)c(Cl)c1)C2	89µM*	11%[87.6 µM]	-5%[172 µM]	-10%[87.6 µM]	2%[70.6 µM]	i
SMILES	3T3 cytotox	SNCA expr inhib	HEK cytotox	SNCA viab count	hNpr1 antagonist	Luciferase inh
CCN(CC)Cc1nc(C2(O)CCN(C3CCC3)CC2)cs1	-16%[174 µM]	?	?	-16%[87.6 µM]	2%[70.6 µM]	i
Cc1nn(C)c(C)c1S(=O)(=O)N1CCCC(CO)(Cc2ccccc2)C1 (stereo unspecified)	-27%	8%	-20%	3%	1%	i
CC(C)c1ccc(CNC(=O)c2cc3n(n2)CC(c2ccc(Cl)cc2)OC3)cc1 (stereo unspecified)	28µM*	?	32µM*	7%	-27%	i
CCN1C(=O)C2CC3(CCN(C(=O)CCc4c(C)nn(C)c4C)CC3)CN2C1=O (stereo unspecified)	-19%	-14%	-5%	-1%	0%	i
CN1CCCC1CCNc1nccc(-c2cnn(-c3ccc(F)cc3)c2)n1 (stereo unspecified)	?	10%	45µM*	3%	3%	?
O=C(NC1CCCN(Cc2ccc(-c3cncnc3)cc2)C1)c1cccc(Cl)c1 (stereo unspecified)	-25%	-12%	?	-12%[12.5 µM]	.	.
N#Cc1ccc2nc([C@H]3CCN(Cc4ccc(F)c(F)c4)C3)[nH]c2c1	32µM*	?	?	-28%[87.6 µM]	-20%[70.6 µM]	i
O=C(CCc1nc2cccnc2n1-c1ccccc1)Nc1ccc(Cl)c(Cl)c1	.	7.1µM*	.	-29%	.	.
CCCNC(=O)N1CCCCCCNC(=O)[C@@H]2C[C@@H](c3nc(-c4cccnc4)no3)C[C@@H]21	-27%	-24%	i	7%	5%	i
COCCNC(=O)c1nc(-c2ccc(F)cc2)c2cnccn12	-16%[138 µM]	6%[87.6 µM]	-14%[172 µM]	12%[87.6 µM]	28%[70.6 µM]	i
CCOc1cccc(CN2CCOc3ccc(C(=O)NCc4ccccc4F)cc3C2)c1	?	-8%	?	-2%	-10%	i
Cc1cc2nc3n(c(=O)c2n1CC(=O)Nc1ccc(F)cc1F)CCCCC3	?	3%	?	-15%	4%	i
COc1cc(C)ccc1OCc1cc(C(=O)N(C)Cc2ncccc2C)no1	35µM*	-9%	40µM*	-4%	3%	i
COc1cc(OC)cc(C(=O)N2CCC3(CC2)N=C(c2ccccc2)NO3)c1	i	19%	-5%	14%	1%	i
